Hits are enriched below; roughly 2.8% of the tested compounds scored in any of these assays.
Peg3 promoter: Peg3 promoter activity inhibition | HeLa PEG-Prom luciferase reporter, luminescence, overnight | inhibition, % at 20 µM | actives 1.7% (n = 360,000) | AID 588405;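 active means inhibition of at least 50% at 20 µM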
HIF-2a inh: HIF-2a inhibition. inhibition, % at 18.8 µM. AID 624352. actives 0.72% (n = 360,000). 786-0 RCC cells HIF-2a reporter, luciferase luminescence, overnight;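 active means inhibition of the luminescence signal of 40% or more relative to plate controls, in a single-dose primary screen at 18.75 µM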
LMP1 NFkB inh: Epstein-Barr LMP1 NF-kappaB reporter inhibition; actives 0.69% (n = 350,000); LMP1-induced NF-kappaB luciferase reporter cells, luminescence; inhibition, % at 12.5 µM; in the data active means inhibition above about 41%; inconclusive means no clear call, values can overlap the other calls;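 further: 0% = neutral control wells and 100% = reference inhibitor control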
PAX8 reporter: lowers PAX8-driven luciferase in RMG-I cells | inhibition, % at 12.6 µM | actives 1.2% (n = 360,000) | RMG-I TPO-luciferase reporter, SteadyGlo, 24 h;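 active means mean replicate inhibition at least 60% with every replicate also reaching 60%; inconclusive means only one of the two criteria is met; inactive means mean below 60% and not all replicates reaching 60%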;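 further: luciferase light reporting Pax8 driven TPO promoter activity; plate controls were median of neutral control wells for no effect and mitoxantrone controls for full effect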
MITF TRPM1 inh: inhibitors of MITF-driven TRPM1 promoter in melanoma cells. SK-MEL-5 TRPM1 promoter luciferase, 24 h. inhibition, % at 12.5 µM. actives 0.83% (n = 330,000);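 active means mean inhibition across replicates of 60% or more, whatever share of single replicates reaches that level; inconclusive means some that reach 60%, reason not given; inactive means mean inhibition across replicates below 60%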
Shn3 inh set2: reduces Shn3 3'UTR luciferase signal in osteoblasts; Clone20 osteoblast Shn3 3'UTR firefly luciferase, 24 h; inhibition, % at 12.5 µM; actives 0.52% (n = 360,000); AID 588674;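 active means mean inhibition of at least 75% with every replicate also reaching 75%; inconclusive means mean inhibition at least 75% but some replicate below; inactive means mean inhibition below 75%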;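 further: 0% = median of neutral control wells and 100% = pilot-screen positive control compound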
Mdm2 MdmX conf: confirmation of inhibitors of human Mdm2/MdmX interaction, set 2. shares compounds with HIF-2a inh. SaOS-2 split-luciferase Mdm2/MdmX complementation, luminescence. inhibition, % at 8 µM. actives 99% (n = 740);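 active means mean inhibition of the luminescence signal across two replicates at or above 26 percent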
Target sequence (O15151 whole entry, looked up): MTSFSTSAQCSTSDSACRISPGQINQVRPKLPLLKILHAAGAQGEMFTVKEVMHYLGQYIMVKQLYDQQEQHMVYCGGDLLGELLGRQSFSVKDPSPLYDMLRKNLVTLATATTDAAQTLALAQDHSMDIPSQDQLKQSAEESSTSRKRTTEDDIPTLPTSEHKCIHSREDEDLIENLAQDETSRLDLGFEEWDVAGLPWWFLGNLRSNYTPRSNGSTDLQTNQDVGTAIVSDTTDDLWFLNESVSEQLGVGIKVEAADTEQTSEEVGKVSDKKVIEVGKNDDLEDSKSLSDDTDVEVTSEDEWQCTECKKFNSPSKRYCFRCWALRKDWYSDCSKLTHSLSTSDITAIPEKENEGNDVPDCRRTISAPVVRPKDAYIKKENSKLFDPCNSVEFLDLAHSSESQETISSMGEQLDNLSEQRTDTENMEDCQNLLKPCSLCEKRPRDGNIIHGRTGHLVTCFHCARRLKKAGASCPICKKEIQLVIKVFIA
Target sequence (Q00987 whole entry, looked up): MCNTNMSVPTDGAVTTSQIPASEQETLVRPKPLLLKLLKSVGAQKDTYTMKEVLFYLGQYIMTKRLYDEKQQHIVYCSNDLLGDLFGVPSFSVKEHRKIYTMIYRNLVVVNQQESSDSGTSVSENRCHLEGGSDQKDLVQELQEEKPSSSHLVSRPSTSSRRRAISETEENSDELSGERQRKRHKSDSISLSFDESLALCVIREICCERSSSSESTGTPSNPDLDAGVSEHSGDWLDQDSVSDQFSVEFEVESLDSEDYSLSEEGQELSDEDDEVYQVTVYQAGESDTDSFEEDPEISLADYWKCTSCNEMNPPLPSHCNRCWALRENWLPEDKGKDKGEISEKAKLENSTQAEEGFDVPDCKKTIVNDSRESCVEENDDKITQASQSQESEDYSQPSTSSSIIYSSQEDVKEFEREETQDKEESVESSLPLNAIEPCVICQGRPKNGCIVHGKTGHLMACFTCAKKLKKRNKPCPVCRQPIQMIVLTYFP
HIF-2a inh conf: HIF-2a inhibition, single concentration confirmation. shares compounds with HIF-2a inh. 786-0 RCC cells, HIF-2a luciferase reporter luminescence, overnight. inhibition, % at 18.8 µM. actives 56% (n = 1,800). AID 651580;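 active means mean inhibition across four replicates of at least 40 percent at the single tested concentration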
HIF-1a cs: HIF-1a inhibition counter-screen for HIF-2a hits | shares compounds with HIF-2a inh | MiaPaCa-2 HIF-1a luciferase reporter, desferoxamine, overnight | inhibition, % at 18.8 µM | actives 72% (n = 1,800) | AID 651589;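 active means mean inhibition of the reporter signal across four replicates at the single tested dose of 50% or more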
Starred values were filed as active, the others as inactive; ? = inconclusive; . = not tested or not shown.

SMILES	Peg3 promoter	HIF-2a inh	LMP1 NFkB inh	PAX8 reporter	MITF TRPM1 inh	Shn3 inh set2	HIF-2a inh conf	HIF-1a cs	others
COc1ccc(NC(=O)Nc2ccc3c(c2)[C@@H]2C[C@@H](CC(=O)N4CCCCC4)O[C@@H](CO)[C@@H]2O3)cc1	.	.	.	-1	.	.	.	.
O=C(NC1CCCC1)N[C@H]1C=C[C@@H](CC(=O)N2CCOCC2)O[C@@H]1CO	.	.	.	-1	.	.	.	.
COc1ccc(S(=O)(=O)N(C)C[C@H]2Oc3ccc(NC(=O)CCN4CCOCC4)cc3C(=O)N([C@@H](C)CO)C[C@H]2C)cc1	.	.	.	-2	.	.	.	.
CN(C)CCCN(C(=O)c1sc2ccccc2c1Cl)c1nc2c(F)cccc2s1	-8	-8	4	-6	-2	-13	.	.
CCc1ccc(-c2nc(CSCC(=O)NCc3ccco3)c(C)o2)cc1	14	40*	19	64*	36	46	44*	39
CC(=O)N(C(C)=O)c1ccc(Oc2ccc(Oc3ccc(N(C(C)=O)C(C)=O)cc3)cc2)cc1	-84	68*	-6	-3	.	-17	87*	50
CCOC(=O)/C=C/C(=O)Nc1ccccc1-c1ccccc1NC(=O)/C=C/C(=O)OCC	70*	55*	-33	14	14	64	14	45
C[C@@H]1CN([C@H](C)CO)C(=O)c2cccc(NC(=O)c3cnccn3)c2O[C@H]1CN(C)Cc1ccc(-c2ccccc2)cc1	.	.	.	12	.	.	.	.
CCC1CCCCN1S(=O)(=O)c1ccc(NC(=O)c2nc(S(C)(=O)=O)ncc2Cl)cc1 (stereo not given)	107*	75*	4	104*	104*	96*	100*	101*
C[C@@H]1CCCCO[C@H](CN(C)Cc2ccccc2)[C@@H](C)CN([C@H](C)CO)C(=O)c2cc(NC(=O)CCCN(C)C)ccc2O1	.	.	.	-17	.	.	.	.
CO[C@@H]1CN(C)C(=O)c2ccc(NC(=O)c3cc(C)on3)cc2OC[C@@H](C)N(S(=O)(=O)c2cccc(Cl)c2)C[C@H]1C	.	.	.	20	.	.	.	.
COc1ccc2cc3c(N)nn(C(=O)Cc4ccccc4OC)c3nc2c1	42	36*	21	-10	27	4	13	89*
C/C=C/c1ccc([C@H]2[C@H]3CN(C(=O)c4ccccc4)CC(=O)N3[C@H]2CO)cc1	.	.	.	-2	.	.	.	.
CCN1CCN(c2ccc(NC(=O)c3ccc([N+](=O)[O-])o3)cc2Cl)CC1	102*	64*	-37	83*	71*	68	49*	58*
CC(=O)Nc1ccc(Nc2nc(C)c([N+](=O)[O-])c(N(C)c3ccccc3)n2)cc1	29	81*	2	-3	6	45	92*	93*
Cn1c(=O)[nH]c(=O)c2c1nc([N+](=O)[O-])n2Cc1ccccc1	117*	97*	95*	101*	93*	98*	.	.	Mdm2 MdmX conf=103*
Cn1cc([N+](=O)[O-])c(C(=O)Nc2cc(Oc3ccccc3)cc([N+](=O)[O-])c2)n1	104*	95*	-15	.	82*	96*	63*	108*
COc1ccc2c3c(n(C)c2c1)[C@@H](CO)N(Cc1ccncc1)CC31CN(C(=O)C2CC2)C1	.	.	.	-4	.	.	.	.
COC(CN(C(=O)CCl)C(C(=O)NC1CCCCC1)c1ccccc1C)OC (stereo not given)	64*	47*	5	59	27	2	10	84*
O=C1C=CC(=C(c2ccc(O)cc2)c2ccc(O)cc2)C=C1	85*	85*	-45	106*	83*	-23	81*	107*
C[C@@H]1CN([C@@H](C)CO)C(=O)c2cccc(NC(=O)Nc3ccc4c(c3)OCO4)c2O[C@H]1CN(C)C(=O)Nc1ccccc1	.	.	.	49	.	.	.	.
CC=Cc1ccc2n(c1=O)C[C@H]1[C@H](CO)[C@@H](C(=O)NCCc3ccncc3)[C@@H]2N1Cc1ccncc1 (mixture of isomers)	.	.	.	-6	.	.	.	.
Cc1ccc(S(=O)(=O)Nc2ccc3c(c2)C(=O)N([C@H](C)CO)C[C@@H](C)[C@@H](CN(C)S(=O)(=O)c2ccc(C)cc2)OCCCC[C@H](C)O3)cc1	.	.	.	-27	.	.	.	.
CCOc1ccc(OCc2ccc(C(=O)O)o2)cc1	45	42*	5	.	45	8	27	-22
Cc1cc(C)nc(Nc2cccc(Cl)c2)n1	-48	-50	0	-2	-42	-7	.	.
SMILES	Peg3 promoter	HIF-2a inh	LMP1 NFkB inh	PAX8 reporter	MITF TRPM1 inh	Shn3 inh set2	HIF-2a inh conf	HIF-1a cs	others
O=C(NCCS(=O)(=O)NCCc1ccccc1)c1ccc2c(c1)OCO2	-255	-158	-26	-114	-103	-50	.	.
Cc1noc(C)c1NC(=O)Nc1ccc2c(c1)C(=O)N([C@@H](C)CO)C[C@@H](C)[C@H](CN(C)C(=O)Nc1ccccc1)OCCCC[C@H](C)O2	.	.	.	-3	.	.	.	.
C[C@H](CO)N1C[C@H](C)[C@H](CN(C)S(=O)(=O)c2ccc(Cl)cc2)OCCCC[C@H](C)Oc2ccc(NS(=O)(=O)c3cn(C)cn3)cc2C1=O	.	.	.	9	.	.	.	.
CCOc1ncccc1C(=O)N1CCN(c2cc(Cl)ccc2C)CC1	6	20	3	41	16	22	.	.
CC(C)c1ccc(/C=C/C(=O)NC(=S)NN2CCOCC2)cc1	-68	41*	1	-8	-1	-28	-15	-14
CC(C)(C)c1ccc(/C=C(\c2nc3ccccc3[nH]2)S(=O)(=O)c2ccccc2)cc1	104*	95*	3	.	91*	94*	97*	108*	Mdm2 MdmX conf=103*
Cc1cc(O)c(C(C)C)cc1C1(c2cc(C(C)C)c(O)cc2C)OC(=O)c2ccccc21	111*	50*	4	89*	57	40	63*	107*
COc1ccc(NC(=O)C2CCN(S(=O)(=O)c3ccc4c(c3)NC(=O)C(C)S4)CC2)cc1 (stereo not given)	12	-1	4	14	12	71	.	.
C1=CC2=NC34CCCCC3CC3=C(CCCC3)N4C2=CC1=NC1CCCCC1 (stereo not given)	22	17	-13	.	14	-18	.	.	Mdm2 MdmX conf=52*
COc1ccc(Nc2oc(COc3ccc(Cl)cc3)nc2C#N)cc1	47	50*	46*	26	27	19	34	51*
CN1C(=O)c2cc(NC(=O)C3CCC3)ccc2OC[C@@H]2O[C@@H](CC(=O)NCC3CCCCC3)CC[C@H]21	.	.	.	13	.	.	.	.
Cc1ccc(S(=O)(=O)NCC[C@@H]2CC[C@@H](NC(=O)C3CCOCC3)[C@H](CO)O2)cc1	.	.	.	-9	.	.	.	.
O=C(Nc1ccc(S(=O)(=O)N2CCCC2)cc1)c1ccc([N+](=O)[O-])o1	97*	77*	-61	.	.	91*	50*	94*
Cc1ccc(-c2nc(CSCC(=O)N3CCCC3)c(C)o2)cc1	-16	-38	-6	.	-6	-23	.	.
COc1ccc2c3c(n(C)c2c1)[C@@H](CO)N(Cc1nccs1)CC31CN(C(=O)CN(C)C)C1	.	.	.	-1	.	.	.	.
CCc1cc(SC#N)cc(CC)c1NC(=O)CCl	47	49*	-30	22	39	9	35	-23
CC[C@@H](C)[C@H](CNC)NC[C@@H](Cc1cccc2ccccc12)NCCc1cccc(C(F)(F)F)c1	103*	15	-6	103*	98*	97*	.	.	Mdm2 MdmX conf=103*

Screens (PubChem BioAssay)
